Source: PubChem BioAssay (NCI)
Compounds without any hit were thinned out: in the full panel of roughly 83,000, 20% have a hit.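 The test compound was applied at a single concentration to cells in 96-well plates for 48 hours, and percent growth was recorded.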 Unmarked numbers belong to inactive results. Activity calls are given as the source filed them. *1 amine or outer side, *2 acyl side, *3 side chain or, on linkers, in order; H or OH if unused. Where a SMILES comes first, the peptide text is derived from it. [ ]: non-standard residue; d: D form. The star is where a group is joined. X5 = CCC(=O)CC1CC(C)CC(C(=O)[*:2])N1[*:1]; X4 = CCCCCCCCC(C)C(=O)*; Aib = CC(C)(N)C(=O)O; X6 = CC(CN(C)CCO)N*

Tested on: SK-MEL-2 melanoma
Experiment: NCI-60 one-dose screen, 48 h (100 = growth as untreated, 0 = no growth, -100 = all killed)
Settings: 10 µM unless noted
Protocol: Growth inhibition of the SK-MEL-2 human tumor cell line is measured as a screen for anti-cancer activity. Cells are grown in 96 well plates and exposed to the test compound for 48 hours. Compounds are tested at a single concentration, which is 10^-5 M for most compounds. The reported endpoint is percent growth (GI% or GIPRCNT), where numbers from 0 - 100% represent growth inhibition, and numbers from -100% - 0 represent cell death. For example, a value of 40 represents 60% growth inhibition. A value of 0 means no net growth occurred over the course of the experiment. A value of -40 indicates 40% of cells at the beginning of the experiment died by the end of the experiment. A value of -100 means all cells are dead at the end of the experiment.
NCI-60 Human Tumor Cell Lines Screen was performed using the standard one-dose NCI protocol, which is described in more detail at https://dtp.cancer.gov/discovery_development/nci-60/default.htm.
Compounds with GIPRCNT values below 10 were considered active. Activity score was based on GIPRCNT using the following formula: […]
Score is 0 for GIPRCNT values of 100 or above, 50 for GIPRCNT values of 0, and 100 for GIPRCNT values of -100.

SMILES	growth
O=[N+]([O-])c1ccc(Oc2ccccc2Cl)c([N+](=O)[O-])c1	88.6%
CCCCCCCCCCCC1=NCCCN1CCCC	107%
Cc1cc(=O)oc2cc(O)cc(O)c12	107%
COc1cc(/C=C2\SC(=S)N(/C=C/c3nc4ccccc4[nH]c3=O)C2=O)cc(OC)c1OC	81.1%
O=C1C=CC(=O)c2c(O)c(CO)c(CO)c(O)c21	119%
CC(C)Nc1ccc(Nc2ccc(NC(C)C)cc2)cc1	69.9%
CCN1/C(=C/C(C)=C/c2sc3ccc4ccccc4c3[n+]2CC)Sc2ccc3ccccc3c21	-93.5% (active)
CC(C)=CCCC(C)C1=C(O)C(=O)C(C)=CC1=O (stereo not given)	92.9%
CCN(CC)CC(O)CNc1ccc(NCC2CO2)c2c1C(=O)c1ccccc1C2=O (stereo not given)	-46.5% (active)
O=C(/C=C/c1ccccc1)c1ccccc1O	98.6%
S=C1SCN(Cc2cccs2)CN1Cc1cccs1	99%
CC[n+]1ccc(Nc2ccc(NC(=O)c3ccc(Nc4cc[n+](CC)c5ccc([N+](=O)[O-])cc45)cc3)cc2)cc1	111%
O=[N+]([O-])c1cc(-c2ccccc2)c(O)c([N+](=O)[O-])c1	75.2%
Cc1ccc(NC2=CC(=O)C(=O)c3ccccc32)cc1	4.01% (active)
CN(C)c1ccc(C(C#N)(c2ccccc2)c2ccc(N(C)C)cc2)cc1	85.2%
CC(C)(C)c1ccc(O)c(Br)c1	126%
O=C(CCl)N1c2ccccc2Sc2c1ccc1ccccc21	82.7%
O=C1CSC(=S)N1Cc1cccnc1	85.8%
CCCCCCCCCCCC[n+]1ccc(CCCCCCCCC)cc1	-48.1% (active)
CCCCN(CCCC)CCCCCCCCCCO	86.9%

SMILES	growth
O=C1C=CC(=O)N1c1ccccc1	103%
Oc1ccccc1N=Cc1ccccc1	82.4%
c1ccc2sc(SSN3CC4CCC(CC4)C3)nc2c1	124%
Cc1cc(I)nc2ccccc12	110%
O=C(c1ccccc1)c1ccc(O)c2ncccc12	43%
COc1ccc2nc3cc(Cl)ccc3c(NCCCCCN3CCCCC3)c2c1	-71.8% (active)
Oc1ccc(Cl)cc1Cc1cc(Cl)ccc1O	5.31% (active)
C(=N\Nc1ccc2ccccc2n1)/c1ccccn1	39.5%
CN1CCC(c2ccccc2)(c2ccccc2)C(=O)C1	122%
CCOC(=O)c1[nH]c(C#N)c(C(=O)OCC)c1C	104%
CCCCCCCCC(C)C(=O)N1CCCC1C(=O)N1C(CC(=O)CC)CC(C)CC1C(=O)NC(C)C(=O)NC(C)(C)C(=O)NC(C)(C)C(=O)NC(C(=O)NC(C)C(=O)NC(C)(C)C(=O)NC(C)(C)C(=O)NC(C)CN(C)CCO)C(C)CC (stereo not given) (X4-P[X5]A[Aib][Aib]IA[Aib][Aib]-X6; configuration not given here)	-34% (active)
O=C/C=C/c1ccc([N+](=O)[O-])cc1	103%
O=C(c1ccccc1)C(Br)C(Br)c1ccccc1 (stereo not given)	75.5%
C[C@@]1(CO)[C@H](O)CC[C@@]2(C)[C@H]1CC[C@H]1C[C@@H]3C[C@@]12CC[C@@]3(O)COC(=O)CN	102%
Cc1cc(C(=C2C=CC(=Nc3ccccc3)C=C2)c2ccc(Nc3ccccc3)cc2)ccc1N	-87.4% (active)
O=C1c2ccccc2Cc2cccc(Cl)c21	87.5%
CCOC(=O)C1(C)CCCC1N (stereo not given)	113%
O=[N+]([O-])/C(=C/c1ccccc1)c1ccccc1	107%
O=[N+]([O-])c1ccc(C(Br)c2ccc([N+](=O)[O-])cc2)cc1	97.6%
O=C(c1ccccc1)c1cc2ccccc2oc1=O	126%
